# Experimental data from paper PMC7862700, “An all-to-all approach to the identification of sequence-specific readers for epigenetic DNA modifications on cytosine”.
# Experiments:
# Assay in all cases: DAPPL (digital affinity profiling via proximity ligation, sequencing); 10 mM Tris-HCl pH 7.5, 50 mM NaCl, 1 mM DTT, 4% glycerol, room temperature, 30 min; GST-TFs on glutathione beads, 16-mer random dsDNA library, 0.1% formaldehyde crosslink after washing; high values mean tight binding
# FLI1 = molecular target: T1, FLI1 (Homo sapiens, UniProt Q01543 1-452); settings: protein: recombinant; tags: N-terminal GST; dsDNA, one strand shown
# T1 sequence: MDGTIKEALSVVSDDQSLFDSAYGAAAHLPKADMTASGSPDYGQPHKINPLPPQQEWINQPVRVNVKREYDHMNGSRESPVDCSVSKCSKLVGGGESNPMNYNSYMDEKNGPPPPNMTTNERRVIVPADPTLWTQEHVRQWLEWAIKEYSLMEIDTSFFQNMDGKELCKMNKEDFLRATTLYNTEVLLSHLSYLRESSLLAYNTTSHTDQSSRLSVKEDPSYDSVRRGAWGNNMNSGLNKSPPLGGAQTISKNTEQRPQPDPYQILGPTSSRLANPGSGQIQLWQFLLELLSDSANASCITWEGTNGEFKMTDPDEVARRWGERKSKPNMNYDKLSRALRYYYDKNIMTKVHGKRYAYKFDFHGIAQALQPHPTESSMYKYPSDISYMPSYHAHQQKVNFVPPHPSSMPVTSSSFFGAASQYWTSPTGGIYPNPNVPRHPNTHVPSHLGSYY
# Summary of the method: (§1)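 GST fusions of human transcription factors were expressed in yeast and captured with glutathione beads. Once given DNA barcodes and pooled alongside a tag-only sample, they were incubated for 30 min at room temperature with 200 nmole of a random double-stranded 16-mer DNA library in Tris/NaCl/DTT/glycerol buffer, then washed, crosslinked (0.1% formaldehyde), proximity-ligated, PCR-amplified and sequenced on an Illumina NextSeq500. The binding signal of each hexamer is its read frequency for a factor divided by its frequency for the tag-only sample.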
# ELK1 = molecular target: T2, ELK1 (Homo sapiens, UniProt P19419 1-428); settings: protein: recombinant; tags: N-terminal GST; dsDNA, one strand shown
# T2 sequence: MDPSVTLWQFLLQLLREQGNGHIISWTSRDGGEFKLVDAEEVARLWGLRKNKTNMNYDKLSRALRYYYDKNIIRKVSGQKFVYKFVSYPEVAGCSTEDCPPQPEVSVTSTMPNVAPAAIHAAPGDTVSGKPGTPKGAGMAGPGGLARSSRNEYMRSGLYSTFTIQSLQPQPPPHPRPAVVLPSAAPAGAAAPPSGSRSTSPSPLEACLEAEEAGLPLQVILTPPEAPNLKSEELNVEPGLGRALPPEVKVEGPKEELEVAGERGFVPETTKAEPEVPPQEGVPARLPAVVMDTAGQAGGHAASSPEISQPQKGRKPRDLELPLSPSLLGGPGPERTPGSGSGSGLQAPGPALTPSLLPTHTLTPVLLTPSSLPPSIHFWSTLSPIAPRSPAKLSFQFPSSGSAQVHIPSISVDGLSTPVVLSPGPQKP
# Summary of the method: as §1
# GABPA = molecular target: T3, GABPA (Homo sapiens, UniProt Q06546 1-454); settings: protein: recombinant; tags: N-terminal GST; dsDNA, one strand shown
# T3 sequence: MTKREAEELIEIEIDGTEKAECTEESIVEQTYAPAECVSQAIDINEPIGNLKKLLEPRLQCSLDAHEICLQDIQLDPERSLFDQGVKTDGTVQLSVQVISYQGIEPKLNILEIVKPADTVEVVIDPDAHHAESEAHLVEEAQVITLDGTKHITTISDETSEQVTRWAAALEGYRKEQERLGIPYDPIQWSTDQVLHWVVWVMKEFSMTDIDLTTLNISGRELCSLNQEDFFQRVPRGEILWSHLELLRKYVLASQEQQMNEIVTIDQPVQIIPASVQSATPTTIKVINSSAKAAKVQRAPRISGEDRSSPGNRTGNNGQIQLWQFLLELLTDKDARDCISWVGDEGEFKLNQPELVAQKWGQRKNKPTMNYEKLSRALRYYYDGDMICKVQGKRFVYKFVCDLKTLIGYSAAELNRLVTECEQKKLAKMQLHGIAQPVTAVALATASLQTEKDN
# Summary of the method: as §1
# ERG = molecular target: T4, ERG (Homo sapiens, UniProt P11308 1-479); settings: protein: recombinant; tags: N-terminal GST; dsDNA, one strand shown
# T4 sequence: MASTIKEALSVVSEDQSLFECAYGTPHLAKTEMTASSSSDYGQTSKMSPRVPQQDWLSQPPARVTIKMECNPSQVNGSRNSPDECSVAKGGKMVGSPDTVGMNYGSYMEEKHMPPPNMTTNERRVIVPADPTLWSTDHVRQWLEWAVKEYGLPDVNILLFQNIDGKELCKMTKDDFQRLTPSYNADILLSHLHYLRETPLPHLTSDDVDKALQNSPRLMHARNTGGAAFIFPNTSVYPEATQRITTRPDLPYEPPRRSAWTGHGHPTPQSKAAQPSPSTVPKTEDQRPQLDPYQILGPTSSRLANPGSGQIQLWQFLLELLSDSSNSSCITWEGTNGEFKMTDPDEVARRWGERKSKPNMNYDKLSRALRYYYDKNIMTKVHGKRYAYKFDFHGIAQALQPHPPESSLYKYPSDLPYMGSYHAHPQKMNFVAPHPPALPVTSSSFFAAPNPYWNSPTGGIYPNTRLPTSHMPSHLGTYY
# Summary of the method: as §1
# ELF1 = ELF1 (Homo sapiens, UniProt P32519 1-619); settings: protein: recombinant; tags: N-terminal GST; dsDNA, one strand shown
# Summary of the method: as §1
# EHF = molecular target: T5, EHF (Homo sapiens, UniProt Q9NZC4 1-300); settings: protein: recombinant; tags: N-terminal GST; dsDNA, one strand shown
# T5 sequence: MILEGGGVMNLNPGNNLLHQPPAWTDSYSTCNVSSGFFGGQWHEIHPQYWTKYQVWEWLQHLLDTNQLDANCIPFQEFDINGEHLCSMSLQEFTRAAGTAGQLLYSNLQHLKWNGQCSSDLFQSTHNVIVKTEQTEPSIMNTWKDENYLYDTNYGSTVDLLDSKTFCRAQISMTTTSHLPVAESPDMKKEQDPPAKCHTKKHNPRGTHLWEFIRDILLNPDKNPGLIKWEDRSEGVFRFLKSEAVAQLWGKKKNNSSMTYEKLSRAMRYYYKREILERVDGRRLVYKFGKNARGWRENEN
# Summary of the method: as §1
# SPI1 = SPI1 (Homo sapiens, UniProt P17947 1-270); settings: protein: recombinant; tags: N-terminal GST; dsDNA, one strand shown
# Summary of the method: as §1
# SPIB = SPIB (Homo sapiens, UniProt Q01892 1-262); settings: protein: recombinant; tags: N-terminal GST; dsDNA, one strand shown
# Summary of the method: as §1
# ELK3 = molecular target: T6, ELK3 (Homo sapiens, UniProt P41970 1-407); settings: protein: recombinant; tags: N-terminal GST; dsDNA, one strand shown
# T6 sequence: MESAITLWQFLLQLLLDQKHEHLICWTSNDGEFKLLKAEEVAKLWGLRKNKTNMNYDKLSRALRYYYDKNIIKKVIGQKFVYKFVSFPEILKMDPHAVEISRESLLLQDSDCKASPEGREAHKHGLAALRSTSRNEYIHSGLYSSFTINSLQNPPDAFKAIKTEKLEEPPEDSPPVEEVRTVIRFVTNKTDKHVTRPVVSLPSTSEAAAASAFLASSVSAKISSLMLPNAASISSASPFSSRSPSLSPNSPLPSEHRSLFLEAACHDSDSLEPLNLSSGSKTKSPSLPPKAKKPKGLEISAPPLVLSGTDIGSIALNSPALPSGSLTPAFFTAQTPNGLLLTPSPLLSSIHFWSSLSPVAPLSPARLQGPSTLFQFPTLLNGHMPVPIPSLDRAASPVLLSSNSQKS
# Summary of the method: as §1
# FEV = molecular target: T7, FEV (Homo sapiens, UniProt Q99581 1-238); settings: protein: recombinant; tags: N-terminal GST; dsDNA, one strand shown
# T7 sequence: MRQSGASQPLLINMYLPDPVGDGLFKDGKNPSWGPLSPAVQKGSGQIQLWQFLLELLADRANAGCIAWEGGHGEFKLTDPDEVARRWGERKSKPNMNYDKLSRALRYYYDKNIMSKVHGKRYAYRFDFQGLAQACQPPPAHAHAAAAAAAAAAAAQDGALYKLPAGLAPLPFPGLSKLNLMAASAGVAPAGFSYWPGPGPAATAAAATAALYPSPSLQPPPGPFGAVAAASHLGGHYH
# Summary of the method: as §1
# ETV5 = ETV5 (Homo sapiens, UniProt P41161 1-510); settings: protein: recombinant; tags: N-terminal GST; dsDNA, one strand shown
# Summary of the method: as §1
# HSF1 = HSF1 (Homo sapiens, UniProt Q00613 1-529); settings: protein: recombinant; tags: N-terminal GST; chain copies: 3; dsDNA, one strand shown
# Summary of the method: as §1
# SPIC = molecular target: T8, SPIC (Homo sapiens, UniProt Q8N5J4 1-248); settings: protein: recombinant; tags: N-terminal GST; dsDNA, one strand shown
# T8 sequence: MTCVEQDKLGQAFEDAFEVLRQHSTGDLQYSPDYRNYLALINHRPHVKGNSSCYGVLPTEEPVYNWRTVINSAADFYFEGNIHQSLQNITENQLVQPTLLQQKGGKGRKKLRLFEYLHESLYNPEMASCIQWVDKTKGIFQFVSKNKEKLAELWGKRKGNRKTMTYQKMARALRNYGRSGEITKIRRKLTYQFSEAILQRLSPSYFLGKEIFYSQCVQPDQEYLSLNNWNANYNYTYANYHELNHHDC
# Summary of the method: as §1
# ELF4 = ELF4 (Homo sapiens, UniProt Q99607 1-663); settings: protein: recombinant; tags: N-terminal GST; dsDNA, one strand shown
# Summary of the method: as §1
# ELK4 = molecular target: T9, ELK4 (Homo sapiens, UniProt P28324-2 1-405); settings: protein: recombinant; tags: N-terminal GST; dsDNA, one strand shown
# T9 sequence: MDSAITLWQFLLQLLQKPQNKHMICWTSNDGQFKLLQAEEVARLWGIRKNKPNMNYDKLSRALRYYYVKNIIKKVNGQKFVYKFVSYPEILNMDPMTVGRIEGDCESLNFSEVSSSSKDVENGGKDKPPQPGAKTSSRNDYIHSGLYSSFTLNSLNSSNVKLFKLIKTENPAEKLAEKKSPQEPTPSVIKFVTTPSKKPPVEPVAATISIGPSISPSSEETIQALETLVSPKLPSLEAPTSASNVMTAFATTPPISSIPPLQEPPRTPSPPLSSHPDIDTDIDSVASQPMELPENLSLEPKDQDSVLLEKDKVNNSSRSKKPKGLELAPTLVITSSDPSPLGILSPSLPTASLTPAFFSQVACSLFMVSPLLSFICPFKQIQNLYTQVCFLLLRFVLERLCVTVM
# Summary of the method: as §1
# ETV2 = molecular target: T10, ETV2 (Homo sapiens, UniProt O00321 1-342); settings: protein: recombinant; tags: N-terminal GST; dsDNA, one strand shown
# T10 sequence: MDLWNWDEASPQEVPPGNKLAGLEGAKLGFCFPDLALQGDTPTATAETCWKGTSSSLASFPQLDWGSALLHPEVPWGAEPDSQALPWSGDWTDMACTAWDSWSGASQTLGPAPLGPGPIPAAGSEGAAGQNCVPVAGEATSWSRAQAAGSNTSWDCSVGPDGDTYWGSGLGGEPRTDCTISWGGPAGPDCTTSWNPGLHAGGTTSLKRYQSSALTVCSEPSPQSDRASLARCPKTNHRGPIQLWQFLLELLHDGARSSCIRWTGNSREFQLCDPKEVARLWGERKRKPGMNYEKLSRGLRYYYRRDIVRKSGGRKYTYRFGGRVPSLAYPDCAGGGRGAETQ
# Summary of the method: as §1
# ELF3 = molecular target: T11, ELF3 (Homo sapiens, UniProt P78545 1-371); settings: protein: recombinant; tags: N-terminal GST; dsDNA, one strand shown
# T11 sequence: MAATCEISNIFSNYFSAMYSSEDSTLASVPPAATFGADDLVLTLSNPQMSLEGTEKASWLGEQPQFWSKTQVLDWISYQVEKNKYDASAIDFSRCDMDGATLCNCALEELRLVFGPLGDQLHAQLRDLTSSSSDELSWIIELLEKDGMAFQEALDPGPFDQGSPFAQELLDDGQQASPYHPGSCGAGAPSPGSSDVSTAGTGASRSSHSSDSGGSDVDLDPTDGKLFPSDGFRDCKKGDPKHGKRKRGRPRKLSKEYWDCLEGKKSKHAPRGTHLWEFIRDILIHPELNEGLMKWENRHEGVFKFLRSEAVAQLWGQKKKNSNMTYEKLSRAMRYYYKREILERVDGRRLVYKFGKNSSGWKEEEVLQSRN
# Summary of the method: as §1
# CRX = CRX (Homo sapiens, UniProt O43186 1-299); settings: protein: recombinant; tags: N-terminal GST; dsDNA, one strand shown
# Summary of the method: as §1
# ETV1 = ETV1 (Homo sapiens, UniProt P50549 1-477); settings: protein: recombinant; tags: N-terminal GST; dsDNA, one strand shown
# Summary of the method: as §1
# ELF1, sequence (P32519 whole entry): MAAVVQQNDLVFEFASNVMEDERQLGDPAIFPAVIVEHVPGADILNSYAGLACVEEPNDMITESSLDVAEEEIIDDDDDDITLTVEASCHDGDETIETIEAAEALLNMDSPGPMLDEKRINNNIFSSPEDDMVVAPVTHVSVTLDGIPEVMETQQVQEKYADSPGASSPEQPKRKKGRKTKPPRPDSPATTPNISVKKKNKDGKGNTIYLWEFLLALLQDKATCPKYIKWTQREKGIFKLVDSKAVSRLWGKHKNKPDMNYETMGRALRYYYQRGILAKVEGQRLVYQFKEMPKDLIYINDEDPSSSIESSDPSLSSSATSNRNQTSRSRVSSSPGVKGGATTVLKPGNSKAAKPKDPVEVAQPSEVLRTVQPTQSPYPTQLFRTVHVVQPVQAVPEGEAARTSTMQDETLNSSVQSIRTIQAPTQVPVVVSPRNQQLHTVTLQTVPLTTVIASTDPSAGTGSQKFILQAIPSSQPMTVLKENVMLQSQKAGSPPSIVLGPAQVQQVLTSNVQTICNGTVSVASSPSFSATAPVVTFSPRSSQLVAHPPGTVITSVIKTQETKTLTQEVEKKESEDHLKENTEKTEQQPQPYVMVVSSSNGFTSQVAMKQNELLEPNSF
# ETV5, sequence (P41161 whole entry): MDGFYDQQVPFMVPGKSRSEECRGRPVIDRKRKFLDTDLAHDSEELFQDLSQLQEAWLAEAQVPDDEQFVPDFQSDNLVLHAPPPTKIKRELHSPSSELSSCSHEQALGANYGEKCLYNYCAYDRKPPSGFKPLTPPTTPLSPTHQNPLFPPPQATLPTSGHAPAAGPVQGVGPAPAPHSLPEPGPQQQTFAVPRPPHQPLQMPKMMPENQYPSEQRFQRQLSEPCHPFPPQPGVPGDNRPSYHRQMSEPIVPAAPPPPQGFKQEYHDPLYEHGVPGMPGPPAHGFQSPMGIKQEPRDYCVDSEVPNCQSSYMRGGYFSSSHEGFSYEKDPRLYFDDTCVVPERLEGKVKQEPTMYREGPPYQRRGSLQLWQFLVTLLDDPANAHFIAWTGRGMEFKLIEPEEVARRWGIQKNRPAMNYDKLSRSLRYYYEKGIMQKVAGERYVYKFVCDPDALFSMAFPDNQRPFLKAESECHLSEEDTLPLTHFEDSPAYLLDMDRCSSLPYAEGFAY
# HSF1, sequence (Q00613 whole entry): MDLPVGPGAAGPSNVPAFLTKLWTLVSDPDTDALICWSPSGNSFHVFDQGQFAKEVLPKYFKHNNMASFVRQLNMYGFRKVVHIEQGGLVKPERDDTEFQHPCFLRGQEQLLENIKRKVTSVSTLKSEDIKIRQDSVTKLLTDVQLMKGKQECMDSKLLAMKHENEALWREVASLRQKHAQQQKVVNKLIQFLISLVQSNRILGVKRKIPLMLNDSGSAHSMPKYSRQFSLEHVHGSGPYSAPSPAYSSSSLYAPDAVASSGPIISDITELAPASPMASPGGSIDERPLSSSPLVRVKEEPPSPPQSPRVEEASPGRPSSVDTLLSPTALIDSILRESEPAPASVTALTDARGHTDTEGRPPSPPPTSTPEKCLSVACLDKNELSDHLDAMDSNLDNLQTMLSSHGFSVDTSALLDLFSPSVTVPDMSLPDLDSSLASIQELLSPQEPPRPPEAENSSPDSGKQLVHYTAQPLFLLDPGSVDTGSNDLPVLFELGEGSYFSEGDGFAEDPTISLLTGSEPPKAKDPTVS
# CRX, sequence (O43186 whole entry): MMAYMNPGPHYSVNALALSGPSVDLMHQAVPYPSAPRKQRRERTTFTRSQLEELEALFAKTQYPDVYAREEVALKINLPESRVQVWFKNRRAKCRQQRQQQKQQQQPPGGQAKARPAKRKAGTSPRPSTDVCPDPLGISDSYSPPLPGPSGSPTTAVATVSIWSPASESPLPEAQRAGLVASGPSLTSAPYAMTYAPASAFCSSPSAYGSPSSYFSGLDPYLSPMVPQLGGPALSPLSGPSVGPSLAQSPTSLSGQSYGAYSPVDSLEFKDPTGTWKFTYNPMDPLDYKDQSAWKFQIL
# SPIB, sequence (Q01892 whole entry): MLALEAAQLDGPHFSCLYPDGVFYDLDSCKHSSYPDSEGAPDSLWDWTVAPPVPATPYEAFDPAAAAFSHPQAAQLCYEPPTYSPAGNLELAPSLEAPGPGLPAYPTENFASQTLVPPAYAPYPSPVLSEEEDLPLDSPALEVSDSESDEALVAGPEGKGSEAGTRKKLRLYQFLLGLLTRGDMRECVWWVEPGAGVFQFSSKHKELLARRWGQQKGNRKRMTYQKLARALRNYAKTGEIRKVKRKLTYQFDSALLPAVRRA
# ELF4, sequence (Q99607 whole entry): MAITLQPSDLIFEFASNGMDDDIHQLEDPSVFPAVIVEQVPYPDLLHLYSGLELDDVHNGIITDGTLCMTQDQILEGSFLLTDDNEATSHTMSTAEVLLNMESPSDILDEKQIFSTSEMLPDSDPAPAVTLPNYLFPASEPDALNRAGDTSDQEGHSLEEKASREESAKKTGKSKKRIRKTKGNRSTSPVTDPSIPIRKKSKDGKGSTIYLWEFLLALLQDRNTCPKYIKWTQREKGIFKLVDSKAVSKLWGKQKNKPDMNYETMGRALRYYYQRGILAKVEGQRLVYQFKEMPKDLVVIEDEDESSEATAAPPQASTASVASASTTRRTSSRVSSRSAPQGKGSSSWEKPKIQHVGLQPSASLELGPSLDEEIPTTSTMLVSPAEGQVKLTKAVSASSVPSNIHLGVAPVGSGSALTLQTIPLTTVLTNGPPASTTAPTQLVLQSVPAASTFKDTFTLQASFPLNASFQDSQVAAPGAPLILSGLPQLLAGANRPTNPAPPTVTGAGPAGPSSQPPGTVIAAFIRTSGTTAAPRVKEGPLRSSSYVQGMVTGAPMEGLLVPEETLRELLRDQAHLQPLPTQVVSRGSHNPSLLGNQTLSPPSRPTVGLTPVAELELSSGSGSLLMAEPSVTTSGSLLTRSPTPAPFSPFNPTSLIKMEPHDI
# ETV1, sequence (P50549 whole entry): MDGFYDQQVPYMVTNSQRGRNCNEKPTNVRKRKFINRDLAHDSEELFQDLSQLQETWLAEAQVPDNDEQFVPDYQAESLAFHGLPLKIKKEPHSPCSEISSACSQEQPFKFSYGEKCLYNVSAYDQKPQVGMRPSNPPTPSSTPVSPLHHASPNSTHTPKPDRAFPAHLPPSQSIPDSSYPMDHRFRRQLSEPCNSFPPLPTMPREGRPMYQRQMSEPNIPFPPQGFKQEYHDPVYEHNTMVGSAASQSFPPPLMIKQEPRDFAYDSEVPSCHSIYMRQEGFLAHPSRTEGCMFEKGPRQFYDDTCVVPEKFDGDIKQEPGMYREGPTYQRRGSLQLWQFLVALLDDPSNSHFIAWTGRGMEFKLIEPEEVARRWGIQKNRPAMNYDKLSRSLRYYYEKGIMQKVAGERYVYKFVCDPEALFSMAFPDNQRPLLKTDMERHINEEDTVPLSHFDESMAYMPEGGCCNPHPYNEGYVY
sequence,measurement,setting,value
TTATAA,binding signal,FLI1,"1.21 fold enrichment (6-mer frequency, TF over GST control)"
same,binding signal,ELK1,"1.16 fold enrichment (6-mer frequency, TF over GST control)"
same,binding signal,GABPA,"1.15 fold enrichment (6-mer frequency, TF over GST control)"
same,binding signal,ERG,"1.14 fold enrichment (6-mer frequency, TF over GST control)"
same,binding signal,ELF1,"1.14 fold enrichment (6-mer frequency, TF over GST control)"
same,binding signal,EHF,"1.16 fold enrichment (6-mer frequency, TF over GST control)"
same,binding signal,SPI1,"1.16 fold enrichment (6-mer frequency, TF over GST control)"
same,binding signal,SPIB,"1.2 fold enrichment (6-mer frequency, TF over GST control)"
same,binding signal,ELK3,"1.33 fold enrichment (6-mer frequency, TF over GST control)"
same,binding signal,FEV,"1.16 fold enrichment (6-mer frequency, TF over GST control)"
same,binding signal,ETV5,"1.13 fold enrichment (6-mer frequency, TF over GST control)"
same,binding signal,HSF1,"1.79 fold enrichment (6-mer frequency, TF over GST control)"
same,binding signal,SPIC,"1.2 fold enrichment (6-mer frequency, TF over GST control)"
same,binding signal,ELF4,"1.11 fold enrichment (6-mer frequency, TF over GST control)"
same,binding signal,ELK4,"1.14 fold enrichment (6-mer frequency, TF over GST control)"
same,binding signal,ETV2,"1.12 fold enrichment (6-mer frequency, TF over GST control)"
same,binding signal,ELF3,"1.32 fold enrichment (6-mer frequency, TF over GST control)"
same,binding signal,CRX,"2.9 fold enrichment (6-mer frequency, TF over GST control)"
same,binding signal,ETV1,"1.13 fold enrichment (6-mer frequency, TF over GST control)"
